From the supplement of paper PMC9262897, “Low-cost anti-mycobacterial drug discovery using engineered E. coli” (Nature Communications, 2022) come the findings set out here.

The structures appear in SMILES notation. Structures can show the parent of a compound that is named as a salt. ± gives the standard deviation of the averaged measurements.

The assay has as its system E. coli TESEC Mtb Alr. As to the kind of experiment: growth (OD600 after 10 h); higher = more growth (less inhibition). The note with it: arabinose 100 nM; compound 0.1 mM; raw OD600 reference: median of DMSO wells 0.413, cell-free background 0.052. As to the method:
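TESEC Mtb Alr E. coli (ΔaraC ΔtolC ΔentC Δalr ΔdadX, arabinose-inducible Mtb Alr) or the Alr+ wild-type control strain, grown in defined M9-fructose medium without D-alanine in 96-well plates with Prestwick library compounds at 0.1 mM and 1% DMSO. Low Alr induction is 0.1 µM arabinose and high induction is 10 mM arabinose.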
Molecule `O=C(N/N=C/c1ccc([N+](=O)[O-])o1)c1ccc(O)cc1` [Nifuroxazide] had a growth of 0.0646 ± 0.0031.
Molecule `COCCOC(=O)C1=C(C)NC(C)=C(C(=O)OC/C=C/c2ccccc2)C1c1cccc([N+](=O)[O-])c1` (centres undefined) [Cilnidipine] came in with a growth of 0.457 ± 0.0093.
The result for `CCN(CC)CCOC(=O)c1ccc(N)cc1` [Procaine hydrochloride] reads 0.412 ± 0.0056; that for `COc1cccc(N(C)C(=S)Oc2ccc3c(c2)CCCC3)n1` [Liranaftate], 0.407 ± 0.038; that for `CC(C)(Sc1cc(C(C)(C)C)c(O)c(C(C)(C)C)c1)Sc1cc(C(C)(C)C)c(O)c(C(C)(C)C)c1` [Probucol], 0.407 ± 0.0098.
In the case of `C[C@@H]1[C@H](O)[C@@H](C)/C=C/C=C/C=C/C=C/C=C/C=C/C=C/[C@H](O[C@@H]2O[C@H](C)[C@@H](O)[C@H](N)[C@@H]2O)C[C@@H]2O[C@](O)(C[C@@H](O)C[C@@H](O)[C@H](O)CC[C@@H](O)C[C@@H](O)CC(=O)O[C@H]1C)C[C@H](O)[C@H]2C(=O)O` [Amphotericin B] it was 0.433 ± 0.022; in that of `C[C@@H](O)[C@H]1C(=O)N2C(C(=O)O)=C(S[C@@H]3CN[C@H](C(=O)N(C)C)C3)[C@H](C)[C@H]12` [Meropenem], 0.04557 ± 0.00025; in that of `CC1CCc2cc(F)cc3c(=O)c(C(=O)O)cn1c23` (centres undefined) [Flumequine], 0.0543 ± 0.0034.
In the case of `O=C1CC2(CCCC2)CC(=O)N1CCCCN1CCN(c2ncccn2)CC1` [Buspirone hydrochloride] it was 0.411 ± 0.0053; in that of `CC[C@]12CCCN3CCc4c(n(c5ccccc45)[C@@](O)(C(=O)OC)C1)[C@@H]32` [Vincamine], 0.422 ± 0.011; in that of `N#CC(c1ccc(Cl)cc1)c1c(Cl)cc(-n2ncc(=O)[nH]c2=O)cc1Cl` (centres undefined) [Diclazuril], 0.0632 ± 0.00095.
Molecule `CCOC(=O)[C@H](CCc1ccccc1)N[C@H]1CCc2ccccc2N(CC(=O)O)C1=O` [Benazepril HCl] displayed a growth of 0.0476 ± 0.0029.
The molecule `C[C@H](CCC(=O)O)[C@H]1CC[C@H]2[C@@H]3[C@H](O)C[C@@H]4C[C@H](O)CC[C@]4(C)[C@H]3CC[C@]12C` [Chenodiol] yielded a growth of 0.392 ± 0.0058.
`CC(=O)CC(c1ccccc1)c1c(O)c2ccccc2oc1=O` (centres undefined) [Warfarin] returned a growth of 0.39 ± 0.0054.
In the case of `O=C1CN(/N=C/c2ccc(-c3ccc([N+](=O)[O-])cc3)o2)C(=O)N1` [Dantrolene sodium salt] it was 0.319 ± 0.1.
The result for `Nc1nc2c(ncn2COC(CO)CO)c(=O)[nH]1` [Ganciclovir] reads 0.417 ± 0.016; that for `Cc1ccc(C(=O)c2cc(O)c(O)c([N+](=O)[O-])c2)cc1` [Tolcapone], 0.0574 ± 0.0008; that for `Fc1ccc([C@@H]2CCNC[C@H]2COc2ccc3c(c2)OCO3)cc1` [Paroxetine Hydrochloride], 0.384 ± 0.0066.
In the case of `COc1ccc(CN2CCN(C(c3ccc(F)cc3)c3ccc(F)cc3)CC2)c(OC)c1OC` [Lomerizine hydrochloride] it was 0.248 ± 0.018; in that of `C[C@@H]1C[C@H]2[C@@H]3CCC4=CC(=O)C=C[C@]4(C)[C@@]3(Cl)[C@@H](O)C[C@]2(C)[C@@]1(OC(=O)c1ccco1)C(=O)CCl` [Mometasone furoate], 0.415 ± 0.013; in that of `Cc1cccc(Nc2ccncc2S(=O)(=O)NC(=O)NC(C)C)c1` [Torsemide], 0.403 ± 0.016.
`COc1nc(C)nc(Cl)c1NC1=NCCN1` [Moxonidine]: the growth was 0.411 ± 0.015.
The result for `NC(=O)c1cccnc1` [Nicotinamide] reads 0.43 ± 0.024; that for `NCCCC(O)(P(=O)(O)O)P(=O)(O)O` [Alendronate sodium], 0.422 ± 0.012.
For the molecule `NNC(=O)c1ccncc1` [Isoniazid], the growth amounted to 0.405 ± 0.0067.
In the case of `CC(C)OC(=O)C(C)(C)Oc1ccc(C(=O)c2ccc(Cl)cc2)cc1` [Fenofibrate] it was 0.401 ± 0.016; in that of `CCC[C@@H]1C[C@@H](C(=O)N[C@@H]([C@H]2O[C@H](SC)[C@H](O)[C@@H](O)[C@H]2O)[C@@H](C)O)N(C)C1` [Lincomycin hydrochloride], 0.443 ± 0.0099.
The result for `CS(=O)(=O)OCCCCOS(C)(=O)=O` [Busulfan] reads 0.4123 ± 0.004; that for `CC[C@H]1OC(=O)C[C@@H](O)[C@H](C)[C@@H](O[C@@H]2O[C@H](C)[C@@H](O[C@H]3C[C@@](C)(O)[C@@H](O)[C@H](C)O3)[C@H](N(C)C)[C@H]2O)[C@@H](CC=O)C[C@@H](C)C(=O)/C=C/C(C)=C/[C@@H]1CO[C@@H]1O[C@H](C)[C@@H](O)[C@@H](OC)[C@H]1OC` [Tylosin], 0.249 ± 0.12.
